Test results published in PubChem BioAssay AID1906 (The Scripps Research Institute Molecular Screening Center, 2009).
Out of some 300,000 compounds screened, about 1,500 (0.5%) were called active. The sample holds actives, similar compounds and a random draw of the others, so the mix is not that of the screen. Unmarked numbers belong to inactive results.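 Rule for the calls: active = inhibition above the mean of all tested compounds plus 3 SD, set per screening campaign (cut at about 17% in these data); inactive = the rest.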

Test system: cathepsin L1 (Fasciola hepatica)
Experiment: CTSL1 protease inhibition, fluke enzyme – biochemical, QFRET, fluorogenic peptide substrate, counter-screen for PFM18AAP inhibitor project, primary screen (AID 1906);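 note: 0% = plate median of test compound wells and 100% = 1 µM Z-Phe-Ala-diazomethylketone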
Conditions: recombinant F. hepatica cathepsin L1, Z-Leu-Arg-MCA fluorescence; at 5.96 µM; stronger effect = higher value

Row | SMILES | inhibition
1 | O=C(CN1CCN(S(=O)(=O)c2ccc(F)cc2)CC1)NC1CC1 | 0.44%
2 | COc1ccc(OC)c(NC(=O)c2cccc(S(=O)(=O)N3CCN(C(C)=O)CC3)c2)c1 | -1.16%
3 | COc1ccc(Cl)cc1C(=O)NCc1cn(C)nc1C | -1.11%
4 | CC(=O)c1ccccc1NC(=O)CC1(CC(=O)O)CCCCC1 | 2.79%
5 | O=C(Nc1cccnc1Oc1ncnc2cc(Cl)ccc12)c1ccc(F)cc1 | 19.2% (active)
6 | c1csc(CN2CCN(Cc3cccs3)C2c2cccs2)c1 | 17% (active)
7 | CCOc1cc(NS(=O)(=O)c2ccc(OC)cc2)c(OCC)cc1NC(C)=O | -2.89%
8 | CC(OC(=O)CNC(=O)c1ccc(Cl)c([N+](=O)[O-])c1)C(=O)NCc1ccco1 (stereo unspecified) | -10.4%
9 | CCN(CC(=O)Nc1ccc(NC(C)=O)cc1)C(=O)C1CC(=O)N(Cc2ccc(C)cc2)C1 (stereo unspecified) | 6.92%
10 | O=c1c2ccccc2cnn1Cc1n[nH]c(=S)n1-c1ccccc1F | -4.23%
11 | CC(=O)NN1C(=O)c2ccccc2NC1c1ccccc1 (stereo unspecified) | 0.11%
12 | Cc1ccc(C2Nc3ccccc3C(=O)N2CCN2CCNC2=O)cc1 (stereo unspecified) | 28.6% (active)
13 | COc1ccccc1C(=O)COC(=O)CSCC(=O)Nc1cc(C)on1 | -19.3%
14 | COc1ccc(CNC(=O)CCN2C(=O)c3ccccc3C2=O)cc1 | -1.89%
15 | COc1ccc(-n2nc(C(=O)NCC(=O)N3CCN(c4ccccc4OC)CC3)c3ccccc3c2=O)c(OC)c1 | 0.09%
16 | COC(=O)C1(CCSC)NC(c2ccc(OC)cc2OC)C2C(=O)N(c3cccc(C(C)=O)c3)C(=O)C21 (stereo unspecified) | -14.2%
17 | COc1ccc(C=C(C#N)C#N)c(CSc2ccccn2)c1 | -4.15%
18 | COC(=O)[C@H](C)NC(=O)Nc1ccc(OC(F)(F)F)cc1 | -1.87%
19 | Cc1ccc(C)c(Cn2nnc3c(=O)[nH]c(C(=O)Nc4ccc(F)cc4)nc32)c1 | 0.39%
20 | COc1ccc(Cl)cc1NC(=O)COC(=O)C(CC(C)C)N1C(=O)C2CC=CCC2C1=O (stereo unspecified) | 39.5% (active)
21 | CCOC(=O)c1c(NC(=O)CCl)sc(C(=O)N(CC)CC)c1C | 41.2% (active)
22 | O=C(Cc1ccccc1Cl)N1CCOCC1 | -0.12%
23 | CCN(CC)CCNS(=O)(=O)c1ccc(/C=C/C(=O)O)cc1 | 8.82%

Row | SMILES | inhibition
24 | CC(=O)N1C(=O)/C(=C2\SC(=S)N(NC(=O)c3ccc(O)cc3)C2=O)c2ccccc21 | 20.6% (active)
25 | COc1cc(C(=O)N2CCN(C3CCC(C)CC3)CC2)cc(OC)c1OC (stereo unspecified) | 1.26%
26 | Cc1cccc(NC(=O)c2cc(S(=O)(=O)N3CCC4(CC3)OCCO4)ccc2F)c1 | -2.65%
27 | NC(=O)C1CCN(C(=O)/C(=C/c2ccco2)NC(=O)c2ccccc2)CC1 | 3.81%
28 | CCn1ccnc1CN(C)Cc1nc(-c2ccc3c(c2)OCO3)no1 | -4.87%
29 | CN(C)c1nc(NN)nc(Nc2ccc(F)cc2)n1 | 11%
30 | Cc1ccc(N(NC(=O)C(C)(C)O)C(=O)c2ccccc2)cc1C | 1.52%
31 | CCOC(=O)C(C)n1nc(-c2ccccc2)c2ccccc2c1=O (stereo unspecified) | 3.78%
32 | CCCCC(CC)CNCc1cccn1CCN1CCOCC1 (stereo unspecified) | -3.94%
33 | C#CCOCCOCCOCCNc1nc(N2CCN(C(=O)C([C@@H](C)CC)n3cc(C(N)COC(=O)C(F)(F)F)nn3)CC2)nc(N2CCN(C(=O)[C@H](Cc3ccc(O)cc3)n3cc(C(N)[C@H](C)CC)nn3)CC2)n1 (stereo partly specified) | -2.06%
34 | COc1ccc(CCNC(=O)Cc2ccc(C)cc2)cc1OC | 2.87%
35 | CCCC(=O)Nc1cc(OCC)c(NC(=O)NC2CCCCC2)cc1OCC | -3.59%
36 | O=C(CSc1nc2ccccc2[nH]1)Nc1nc(-c2ccccc2)c(-c2ccccc2)o1 | 17.5% (active)
37 | COc1cc2ccccc2cc1C(=O)N(CCN(C)C)c1nc2c(F)cccc2s1 | 3.44%
38 | CC(C(=O)NCCc1ccc(S(N)(=O)=O)cc1)N1C(=O)CC(C)(C)Sc2ccccc21 (stereo unspecified) | 3.12%
39 | O=C(c1ccccc1)N1CCC(CC2CC(c3ccc(Cl)cc3)=NO2)(C(=O)NCC2CCCCC2)CC1 (stereo unspecified) | -0.13%
40 | COC(C[C@@H]1O[C@@H]1C(=O)[C@H](C)OCc1ccccc1)OC | 28.4% (active)
41 | O=C(CSc1nc2ccccc2o1)N/N=C/c1ccccc1C(=O)O | -1.26%
42 | CCOC(=O)c1c(-c2ccc(C)cc2)csc1/N=C(\C)C1=C(O)c2ccccc2C1=O | 1.32%
43 | COc1ccc(F)cc1S(=O)(=O)NCC(c1ccc2c(c1)OCO2)N1CCN(C)CC1 (stereo unspecified) | 4.62%
44 | CN(C)C(CNC(=O)CCCOc1ccccc1)c1ccco1 (stereo unspecified) | -6.17%
45 | COc1ccc(Cl)cc1NC(=O)c1cccc(N2C(=O)C3CC=CCC3C2=O)c1 (stereo unspecified) | 0.1%
46 | CN(C)C(CNC(=O)c1cccc(C#N)c1)c1ccco1 (stereo unspecified) | 22.2% (active)

Row | SMILES | inhibition
47 | COCCCN(C(=O)Cn1ncc2c(=O)oc3ccc(C)cc3c21)C(C)c1ccncc1 (stereo unspecified) | 3.63%
48 | COc1ccccc1CCNC(=O)C(=O)NCCC1CCCCN1S(=O)(=O)c1cccs1 (stereo unspecified) | 17.3% (active)
49 | COCCCN(C(=S)Nc1c(C)cc(C)cc1C)C(C)c1ccncc1 (stereo unspecified) | -2.52%
50 | COC(C/C=C/C(=O)[C@@H](C)OCc1ccccc1)OC | -1.49%
51 | CCOc1cc(NC(=O)CCl)c(OCC)cc1NC(C)=O | 83.7% (active)
52 | N#C/C(=C\c1ccccc1)c1n[nH]c(Cn2cncn2)n1 | 3.03%
53 | CCOC(=O)C(C)n1cnc2scc(-c3ccc(C)c(C)c3)c2c1=O (stereo unspecified) | 3.75%
54 | O=C(N/N=C/c1ccc([N+](=O)[O-])o1)c1cn(-c2ccccc2)nc1-c1ccc(F)cc1 | 1.54%
55 | Cc1ccc(NC(=S)Nc2ncccc2C)c(C)c1 | -0.91%
56 | COC1=C(N2CCOCC2)C(=O)c2ccccc2C1=O | 21.1% (active)
57 | COc1ccc(/C=N/NC(=O)C(C)N(c2ccc(OC)cc2)S(C)(=O)=O)cc1 (stereo unspecified) | -4.5%
58 | COc1ccc(CNC(=O)CCn2cccc2)cc1 | 17.3% (active)
59 | CCC(C)NC(=O)c1cc(Cl)ccc1OC (stereo unspecified) | 0.5%
60 | Cc1ccc(OCCNC(=O)CCNS(=O)(=O)c2ccc(Br)cc2)cc1 | 0.55%
61 | CCOC(=O)Cc1ncccc1C(=O)Nc1ccc(OC(F)(F)F)cc1 | 2.95%
62 | CCc1cccc(NC(=O)CCC(=O)O)c1 | -3%
63 | CC(=O)N1CCc2c(sc(NC(=O)CCS(=O)(=O)c3ccc(C)cc3)c2C(N)=O)C1 | -1.1%
64 | O=C(Cc1c(O)c2ccccc2[nH]c1=O)NCc1ccccc1 | 0.35%
65 | CC(C)C[C@H](NC(=O)[C@@H]1O[C@H]1C(=O)O)C(=O)NCCCCN=C(N)N | 112% (active)
66 | O=C(Nc1cccc2c1CCCC2)c1ccc(F)cc1 | -0.12%
67 | COc1ccc(C(C(=O)NC2CCCCC2)N(C(=O)c2snc(C(N)=O)c2N)c2ccccc2OC)cc1 (stereo unspecified) | -2.13%
68 | Cc1cc(C)nc(N(C#N)CC(=O)Nc2ccccc2)n1 | 1.63%
69 | CCOC(=O)c1cc(NC(=O)c2cccnc2)ccn1 | -0.7%

Row | SMILES | inhibition
70 | O=C(COc1ccccc1)Nc1cc2c3c(c1)CC(=O)N3CCC2 | -2.44%
71 | CCOC(=O)/C(=N\Nc1ccccc1Cl)N(C)C1CCS(=O)(=O)C1 (stereo unspecified) | -2.25%
72 | CC12CCC(=O)N1C(C(=O)Nc1ccc(F)c(F)c1F)CS2 (stereo unspecified) | 2.04%
73 | CC(N)C12CC3CC(CC(O)(C3)C1)C2 (stereo unspecified) | -3.06%
74 | CCC(=O)Nc1nc(OC)cc(OC)n1 | 3.53%
75 | O=C(COC(=O)c1cc(S(=O)(=O)N2CCCCC2)ccc1Cl)NCc1ccco1 | -8.1%
76 | CCCCC(=O)Nc1nnc(S(=O)(=O)N(C)Cc2ccco2)s1 | -1.17%
77 | O=C1CCCCC1Sc1ccc(Cl)cc1[N+](=O)[O-] (stereo unspecified) | -1.08%
78 | COc1cccc(N(C(=O)C2COc3ccccc3O2)C(C(=O)NC2CCCCC2)c2ccc(O)cc2)c1 (stereo unspecified) | 4.68%
79 | COC(=O)Cn1cnc2scc(-c3ccc(C)c(C)c3)c2c1=O | 24.9% (active)
80 | CCOc1cc(N2CCOCC2)c(OCC)cc1NC(=O)COc1cccc2cccnc12 | -0.24%
81 | Cc1ccc(C(=O)COC(=O)CCN2C(=O)C3C4CCC(C4)C3C2=O)cc1C (stereo unspecified) | 8.56%
82 | CC(OC(=O)CNC(=O)c1cccc(F)c1)C(=O)NC1CCCCC1C (stereo unspecified) | 46.5% (active)
83 | COc1ccc(NC(=O)CN(C)C(=O)CNC(=O)C2CCCCC2)cc1 | -1.07%
84 | O=C(NC(=S)NC1CCS(=O)(=O)C1)c1cccc([N+](=O)[O-])c1 (stereo unspecified) | -1.84%
85 | Cc1cccc(-n2c(C)cc(/C=N\NC(=O)c3cccs3)c2C)c1 | -1.99%
86 | Cc1ccc(S(=O)(=O)CC(=O)Nc2nnc(C)s2)cc1 | -3.43%
87 | O=c1[nH]c(N2CCOCC2)nc2ccccc12 | 0.18%
88 | O=c1[nH]c(/C=C/c2cccc(Br)c2)nc2ccccc12 | 49.9% (active)
89 | CCn1cc(C(=O)N2CCN(Cc3ccc4c(c3)OCO4)CC2)c2cc(OC)c(OC)cc2c1=O | 7.48%
90 | Cc1ccc2oc(=O)c3cnn(CC(=O)N4CCCCCC4)c3c2c1 | -4.76%
91 | O=C(/C=C/c1ccc([N+](=O)[O-])o1)NNC(=O)c1ccc(F)cc1 | 17.7% (active)
